Sampled rows, rich in hits. Any-hit rate of the full collection: about 8.2%.
ELG1 DNA repair: blocks ELG1-dependent DNA repair in HEK293T cells. Potency, µM (series often up to 46.1 µM), inactives show top-dose activity change, negative = inhibition, usual class: inhibitors. HEK293T ELG1-luciferase reporter, luminescence, 16 h; DNA damage induced by 5-fluorouridine. 2.3% of 330,000 active; note: % is set by controls: 0 for no effect and ±100 for the full control effect; nearly all actives have a fitted effect of over 55% in size
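5-Fluorouridine DNA damage + compound/DMSO, 2,000 cells/well, 16 h, 37 °C/5% CO2. ONE-Glo, 30 min RT, luminescence. Readout = decrease in reporter signal.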
KB-V1 MDR tox: KB-V1 MDR subline cytotoxicity | KB-V1 MDR cells viability, CellTiter-Glo, 72 h | Potency, µM (doses to about 46.1 µM), usual class: cytotoxic | 3.4% of 400,000 active; note: % is set by controls: 0 for no effect and ±100 for the full control effect; nearly all actives have a fitted effect of over 60% in size
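Potencies derive from concentration-effect curves fitted to normalized luminescence (CellTiter-Glo) of KB-V1 cells treated for 72 h at 37 degrees C in phenol-red-free DMEM containing 10% FBS.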
MCF10A rereplic: DNA re-replication induction in MCF 10a cells; 2.9% of 350,000 active; Potency, µM (top dose mostly 46.1 µM), without a hit: at the highest dose activity, positive = re-replication, actives largely listed as activators; MCF 10A DNA re-replication, Hoechst nuclear intensity, 48 h; AID 624296; note: % of control where 0% means no effect; nearly all actives have a fitted effect of over 50% in size
SW480 rereplic: DNA re-replication induction in SW480 cells; Potency, µM (series often up to 46.1 µM), for inactives: top-dose re-replication activation, usual class: activators; AID 624297; SW480 DNA re-replication, Hoechst DNA content imaging, 48 h; 1.8% of 340,000 active; note: % of control where 0% means no effect; nearly all actives have a fitted effect of over 55% in size
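Image-based DNA-content assay: after two days of treatment, nuclei were labelled with the DNA dye Hoechst and imaged, and hits were compounds raising the count of nuclei showing high fluorescence intensity.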
KB-3-1 tox: KB-3-1 parental cell cytotoxicity. AID 1347075. KB-3-1 viability, CellTiter-Glo ATP luminescence, 72 h. 1.4% of 400,000 active. Potency, µM (doses to about 46.1 µM), most hits filed as cytotoxic; note: % is set by controls: 0 for no effect and ±100 for the full control effect; nearly all actives have a fitted effect of over 60% in size
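Multi-concentration cytotoxicity screen in KB-3-1 cells grown in DMEM lacking phenol red with 10% FBS. After 72 h at 37 °C with compound, ATP-dependent luminescence was recorded.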
Numbers without * were called inactive; i = inactive; ? = inconclusive; / = not tested or not shown. Calls come from the whole dose curve; as a rule, active = well fitted curve in the direction sought with a large enough effect; inconclusive = small, poorly fitted or top-dose-only effect, or another doubt; inactive = no such curve, though single readings can be large; an effect the other way counts as inactive or inconclusive. Potency is the fitted concentration of half-maximal effect.

SMILES	ELG1 DNA repair	KB-V1 MDR tox	MCF10A rereplic	SW480 rereplic	KB-3-1 tox
c1ccc(COc2ncnc3c2ncn3CCCN2CCN(Cc3cccc4ccccc34)CC2)cc1	/	?	/	/	15µM*
CC(C)(C)Sc1ccc(/C=N/O)cc1[N+](=O)[O-]	0%	23µM*	4%	2%	i
CN1CCN(c2cc(-c3cccc(C(=O)O)c3)nc3ccnn23)CC1	/	i	/	/	i
CN(CC(=O)Nc1ccccc1C(F)(F)F)Cc1c(O)ccc2ccccc12	-14%	i	21%	8%	i
CC(C)c1ccc(-c2csc3ncnc(N4CCN(C)CC4)c23)cc1	12µM*	i	?	5%	i
O=C(CCc1ccccc1)OCCN1CCOCC1	6%	i	1%	-14%	i
COc1cccc(-c2onc3ccc(C4(C)OCCO4)cc23)c1	?	i	18µM*	16%	i
Cc1nc(NCCN2CCOCC2)c2nnn(Cc3ccccc3Cl)c2n1	?	6.5µM*	1%	2%	i
COCCn1ccc2c(OCC(=O)Nc3cc(OC)ccc3OC)cccc2c1=O	?	?	?	10%	i
O=C(Nc1cnccn1)Nc1ccccc1Cl	?	9.2µM*	-2%	10%	?
COCC(C)n1c(COc2ccccc2F)nnc1SCC(=O)Nc1oc(C)c2c(C)n[nH]c(=O)c12 (centres undefined)	8%	i	2%	-2%	i
CS(=O)(=O)N(CC(=O)N1CCCC1)c1ccc(OCc2ccccc2)cc1	-10%	15µM*	-1%	1%	?
Cc1ccc(NC(c2nnc(-c3ccccc3)o2)c2ccccc2F)c(Cl)c1 (centres undefined)	/	i	/	/	i
O=C(OCC(=O)N1CCCC1)c1cnc(Cl)c(Cl)c1	22%	i	-3%	3%	i
COc1cccc(Cn2cnc(-c3ccccc3OC)c2C2CC2)c1	/	18µM*	/	/	?
C1=Cc2ccccc2/C1=C\c1ccc2c(c1)OCO2	/	i	/	/	i
CCOc1cc(/C=N/NC(=O)c2cccc([N+](=O)[O-])c2)ccc1OS(=O)(=O)c1ccccc1	?	13µM*	19%	15%	?
CS(=O)(=O)c1ccc2nc(NC(=O)c3ccc(NS(=O)(=O)c4ccc(F)c(F)c4)cc3)sc2c1	?	i	?	-3%	i
Cc1cc(NC2CCCCC2)nc(-c2ccccc2O)n1	2%	?	18µM*	0%	?
COC(=O)Cn1c(=NC(=O)c2nc3ccccc3s2)sc2cc(S(N)(=O)=O)ccc21	-20%	i	?	-12%	?
CC(=O)/C(=C/N(C)C)C(=O)Nc1ccc(Cl)cc1Cl	-29%	i	18µM*	?	i
Cc1oc2c(cc(NS(=O)(=O)c3ccc(Cl)cc3)c3ccccc32)c1C(=O)O	-2%	i	?	-11%	i
COc1ccc(-n2c(C)cc(/C=N/Nc3nc(N4CCOCC4)nc(N4CCOCC4)n3)c2C)cc1	8.2µM*	i	17%	12%	i
COCCNC(=S)Nc1ccc2nc(N3CCOCC3)cc(C)c2c1	2%	i	-8%	-2%	i
Cc1ccc(-n2nc3cc(C)c(NC(=S)NC(=O)/C=C/c4ccco4)cc3n2)cc1	?	i	5%	3.7µM*	i
CC(OC(=O)c1cccnc1Cl)C(=O)Nc1ccc2c(c1)OCCO2 (centres undefined)	?	i	14%	-7%	i
COc1ccccc1C1=Nn2c(nnc2C2CCCCC2)SC1	?	i	19%	-5%	i
CCCCc1c(-c2ccccc2OC)ncn1Cc1ccc(Cl)cc1	/	21µM*	/	/	?
